# Source: article PMC5540273 (PLoS ONE, 2017)
# Values joined by “and” are separate entries in the source; they are usually repeats but may differ in a detail not shown here. Equal values may be shown once. Read-outs that look alike come from different tables or passages of the source.
# Tests used:
# EIF2AK1 = conditions: concentration: 1 μM, replicates: in singlicate; n = 1
# EPHA1 = conditions: concentration: 1 μM, replicates: in singlicate, n = 1
# EPHA2 = conditions: concentration: 1 μM, replicates: in singlicate; n = 1
# EPHA3 = conditions: concentration: 1 μM, replicates: in singlicate, n = 1
# EPHA4 = conditions: concentration: 1 μM, replicates: in singlicate, n = 1
# EPHA5 = conditions: concentration: 1 μM, replicates: in singlicate; n = 1
# EPHA6 = conditions: concentration: 1 μM, replicates: in singlicate, n = 1
# EPHA7 = conditions: concentration: 1 μM, replicates: in singlicate; n = 1
# EPHA8 = conditions: concentration: 1 μM, replicates: in singlicate, n = 1
# EPHB1 = conditions: concentration: 1 μM, replicates: in singlicate, n = 1
# 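Also: KINOMEscan kinase panel screen.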
Compound,%Inh (EIF2AK1) [%],%Inh (EPHA1) [%],%Inh (EPHA2) [%],%Inh (EPHA3) [%],%Inh (EPHA4) [%],%Inh (EPHA5) [%],%Inh (EPHA6) [%],%Inh (EPHA7) [%],%Inh (EPHA8) [%],%Inh (EPHB1) [%],%Inh (EPHA1; 1 µM),%Inh (EPHA3; 1 µM),%Inh (EPHA4; 1 µM),%Inh (EPHA6; 1 µM),%Inh (EPHA8; 1 µM),%Inh (EPHB1; 1 µM)
OCCOCCn1ccc2ncnc(Nc3ccc(Oc4cccc(Cl)c4)c(Cl)c3)c21,0,0,1,0,0,0,0,0,0,2,–,–,–,–,–,–
Nc1nc(-c2ccc3c(N)n[nH]c3c2)cc(N2CCCCC2)n1 [GSK2228768],0,0,0,0,3,0,0,0,0,9,–,–,–,–,–,–
Nc1nccc2scc(-c3ccc4c(c3)CCN4C(=O)Cc3cc(F)ccc3F)c12 [GSK2587663],0,11,17,0,12,0,25,6,20,7,–,–,–,–,–,–
COc1cc2ncnc(Nc3ccc(OCc4ccccc4Br)c(Cl)c3)c2cc1OC.Cl [GI261590],0,8,14,0,3,15,7,4,17,12,–,–,–,–,–,–
CC(=O)Nc1n[nH]c2ncc(-c3ccccc3)cc12 [SB-548492],0,17,0,2,8,15,29,0,32,15,–,–,–,–,–,–
CCn1c(-c2ccncc2)nc2cnccc21 [SB-735216],19,23,5,99.1,10,0,16,0,14,0,–,–,–,–,–,–
Cl.c1ccc(Cn2ncc3cc(Nc4ncnc5ccccc45)ccc32)cc1 [GW273749],0,28,0,0,4,0,0,7,17,0,–,–,–,–,–,–
Cc1cc(N2CCC(NS(=O)(=O)c3ccc(F)cc3)CC2)nc(Nc2cccc(C#N)c2)n1.O=C(O)C(F)(F)F [GSK1653537],0,1,0,0,7,0,5,6,19,15,–,–,–,–,–,–
CCc1nc(-c2cccc(N(C)S(=O)(=O)c3ccccc3)c2)c(-c2ccnc(Nc3ccc(N4CCN(C(C)=O)CC4)nc3)n2)s1 [GSK1645895],0,29,0,14,0,0,2,5,25,7,–,–,–,–,–,–
Nc1nc(-c2ccc3c(N)n[nH]c3c2)cc(N2CCC[C@@H](C(=O)Nc3ccccc3)C2)n1.O=C(O)C(F)(F)F.O=C(O)C(F)(F)F [GSK2288359],1,17,0,0,4,0,0,3,3,21,–,–,–,–,–,–
O=C(Nc1n[nH]c2nc(-c3ccco3)c(Br)cc12)c1ccc(CN2CCCC2)cc1.O=C(O)[C@H](O)[C@@H](O)C(=O)O [SB-742352],0,3,0,0,100,0,100,0,7,6,–,–,–,–,–,–
Clc1cc(Nc2ncnc3cc[nH]c23)ccc1OCc1ccccn1,3,11,12,0,24,14,27,1,0,1,–,–,–,–,–,–
O=C(Nc1ccccc1)Nc1ccc(Oc2ccc3nccn3n2)cc1,0,31,25,0,0,0,0,3,23,13,–,–,–,–,–,–
Cl.Fc1ccccc1COc1ccc(Nc2ncnc3ccc(-c4nnc(C(F)(F)F)o4)cc23)cc1Cl [GW424170],0,19,0,0,3,0,0,3,0,19,–,–,–,–,–,–
Fc1ccc(Nc2nccc(-c3c(-c4ccc(Cl)cc4)nn4ncccc34)n2)cc1F [GW829058],0,13,3,27,12,24,15,8,9,20,–,–,–,–,–,–
Cl.O=S(=O)(c1cccc(F)c1)c1ccc(Nc2ncnc3cc(Br)sc23)cc1Cl [GSK306886],0,9,9,14,19,0,16,2,2,10,–,–,–,–,–,–
CSc1ccc(NC2=C(c3ccccc3Cl)C(=O)NC2=O)cc1 [SB-342411],0,2,27,16,7,0,0,6,14,9,–,–,–,–,–,–

Compound,%Inh (EIF2AK1) [%],%Inh (EPHA1) [%],%Inh (EPHA2) [%],%Inh (EPHA3) [%],%Inh (EPHA4) [%],%Inh (EPHA5) [%],%Inh (EPHA6) [%],%Inh (EPHA7) [%],%Inh (EPHA8) [%],%Inh (EPHB1) [%],%Inh (EPHA1; 1 µM),%Inh (EPHA3; 1 µM),%Inh (EPHA4; 1 µM),%Inh (EPHA6; 1 µM),%Inh (EPHA8; 1 µM),%Inh (EPHB1; 1 µM)
CN1CCC(n2cnc(-c3ccc(F)cc3)c2-c2ccnc(NC3CCNCC3)n2)CC1 [SB-229482],0,0,5,18,7,5,5,0,0,0,–,–,–,–,–,–
COc1ccc(-c2nc3n(c2-c2ccncc2)CCC3)cc1 [SKF-104493],0,–,0,–,–,0,–,0,–,–,18% and 0%,0% and 18%,0% and 17%,10% and 7%,8% and 0%,0% and 22%
Cn1ccc2ncnc(Oc3ccc(NC(=O)Nc4cccnc4)c(Cl)c3)c21,0,0,0,4,29,11,32,7,10,9,–,–,–,–,–,–
Cc1ccc(C)c(NC(=O)NCCNc2ccnc(Nc3ccc(F)cc3)n2)c1 [GSK1379878],0,6,11,0,0,0,0,0,3,0,–,–,–,–,–,–
O=C(Nc1ccccc1F)NC1CCN(c2ccnc(Nc3ccc(F)cc3)n2)C1 (stereo not drawn) [GSK1379722],0,0,8,0,0,0,4,5,14,11,–,–,–,–,–,–
CS(=O)(=O)CCNCc1nc(-c2ccc3ncnc(Nc4ccc(OCc5cccc(F)c5)c(Cl)c4)c3c2)cs1.Cl [GW583340],0,5,0,13,0,0,0,0,0,1,–,–,–,–,–,–
CC(C)N1CCC(n2cnc(-c3ccc(F)cc3)c2-c2ccnc(N)n2)CC1 [SB-223132],0,28,46,0,0,0,0,0,17,0,–,–,–,–,–,–
Cn1cc(-c2ccc3c(c2)CCN3C(=O)Cc2cccc(C(F)(F)F)c2)c2c(N)ncnc21 [GSK2606414],1,3,0,0,0,0,0,4,14,15,–,–,–,–,–,–
CS(=O)(=O)CCNCc1ccc(-c2ccc3ncnc(Nc4ccc(OCc5ccccc5)c(Cl)c4)c3c2)o1.Cl [GW574783],0,3,1,0,13,0,15,0,8,3,–,–,–,–,–,–
COc1ccc(NC(=O)Nc2ccc(C)c(-c3ccc(C(=O)Nc4ccncc4)cc3)c2)cc1 [GSK1398475],0,6,8,13,1,0,11,4,14,13,–,–,–,–,–,–
CCC(CC)(CC)n1cnc2c(N)ncnc21 [SKF-97620],30,0,100,11,15,0,16,22,23,9,–,–,–,–,–,–
COc1ccc(Nc2nccc(N3CCC(NC(=O)c4cccc(NC(C)=O)c4)C3)n2)cc1 (stereo not drawn) [GSK1379732],0,0,20,1,0,0,0,0,0,1,–,–,–,–,–,–
Fc1ccc(-c2ncn(CCCNCc3ccccc3)c2-c2ccncc2)cc1,0,4,10,0,6,7,23,0,19,15,–,–,–,–,–,–
CNc1nccc(-c2c(-c3ccc(F)cc3)ncn2CCCN2CCOCC2)n1 [SB-222516],12,14,0,0,0,0,0,21,25,17,–,–,–,–,–,–
Cc1ccc(O)cc1Nc1cc(C(F)(F)F)nc2ccc(-c3ccncc3)cc12 [GW630823],0,6,17,0,5,3,5,88,68,12,–,–,–,–,–,–
CN1c2ccc(-c3ccc(C(=O)NCCO)cc3)cc2-c2[nH]ncc2S1(=O)=O,0,11,27,14,14,19,22,3,0,7,–,–,–,–,–,–
